# Records with an inconclusive call do not appear. Active and inactive are the calls of the source. The call rests on the fitted dose curve; in most records, active means well fitted inhibition curve with a large enough effect; inconclusive means small, poorly fitted or top-dose-only effect; inactive means flat fitted curve, though single readings scatter.
# Test system: HACAT
# Assay: qHTS assay to identify novel small-molecules to repurpose for Merkel cell carcinoma treatment (AID 1296009); further: nearly all actives have a fitted effect of over 60% in size
# Conditions: MCC and control cell lines, CellTiter-Glo viability, 72 h; at 44.8 µM (top of the series) unless noted
# How it was run: (§1)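 CellTiter-Glo luminescence after 72 hr compound exposure at 37 degree celsius gave cell viability. Libraries NPC and MIPE were run as 8- and 11-point dose responses; RLUs normalized to DMSO (negative) and no-cell (cytotoxicity) controls.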
row,Compound,outcome
1,C/C=C(\C)C(=O)OC1C(C)OC(OC2C(C)OC(OC3CCC4(C)C(=CCC5C4CCC4(C)C(C(C)OC6OC(COC7OC(CO)C(O)C(O)C7O)C(O)C(O)C6O)CCC54O)C3)CC2OC)C(O)C1OC (configuration not stated),inactive [at 9.27 µM]
2,COc1cc(C(=O)O[C@H]2[C@@H]3C=CO[C@@H](O[C@@H]4O[C@H](CO)[C@@H](O)[C@H](O)[C@H]4O)[C@@H]3[C@@]3(CO)O[C@@H]23)ccc1O,inactive [at 17.4 µM]
3,CC(C)C1(OO)C=C2C(=O)CC3C(C)(C(=O)O)CCCC3(C)C2CC1 (configuration not stated),inactive
4,C[C@@](O)(COc1ccc(C#N)cc1)C(=O)Nc1ccc(C#N)c(C(F)(F)F)c1,inactive
5,COC1=CC(=O)O[C@@H](/C=C/c2ccccc2)C1,inactive
6,CCN1C[C@]2(OC(=O)c3ccccc3NC(C)=O)CC[C@H](OC)[C@@]34[C@@H]2C[C@@H]([C@@H]13)[C@@]1(O)C[C@H](OC)[C@H]2C[C@@H]4[C@]1(O)[C@H]2OC,inactive
7,CC1=CC2/C=C(\C)CCC(O)C3OC(C)(C)OC3CC(=O)OC23C(=O)NC(CC(C)C)C3C1C (configuration not stated),inactive [at 17.4 µM]

# Test system: HEK293T
# Assay: as above
# Conditions: MCC and control cell lines, CellTiter-Glo viability, 72 h; at 44.8 µM (top of the series) unless noted
# How it was run: as §1
row,Compound,outcome
1,CC(=O)OC1CC(O)C2(C)C(CC(OC(C)=O)C3(C)C2CCC2(C)C(c4ccoc4)C(=O)C4OC423)C1(C)C (configuration not stated),inactive [at 17.4 µM]
2,CN1C(=O)c2ccccc2NC(=O)[C@]12O[C@@H]2c1ccccc1,inactive
3,CC(N)Cc1c[nH]c2ccccc12 (configuration not stated),inactive
4,C=C[C@H]1[C@H](O[C@@H]2O[C@H](CO)[C@@H](O)[C@H](O)[C@H]2O)OC=C2C(=O)OCC[C@H]21,inactive
5,C/C=C(\C)C(=O)O[C@H]1[C@H](OC(C)=O)[C@]2(CO)[C@H](O)[C@H](O)[C@]3(C)C(=CCC4[C@@]5(C)CC[C@H](O[C@@H]6O[C@H](C(=O)O)[C@@H](O)[C@H](O[C@@H]7OC[C@H](O)[C@H](O[C@@H]8OC[C@H](O)[C@H](O)[C@H]8O)[C@H]7O)[C@H]6O[C@@H]6O[C@H](CO)[C@@H](O)[C@H](O)[C@H]6O)C(C)(C)C5CC[C@]43C)[C@@H]2CC1(C)C (some centres not stated),inactive [at 9.27 µM]
6,CN1C(=O)c2ccccc2NC(=O)C1Cc1ccccc1 (configuration not stated),inactive
7,CC(C)=C1CC[C@]23CO[C@H](C2)[C@@](O)(C(=O)O)CCC13 (some centres not stated),inactive
8,CC(=O)O[C@H]1C[C@@H](OC(C)=O)C(C)(C)C2C[C@@H](O)[C@]3(C)C(CC[C@@]4(C)[C@H](C5=CC(=O)OC5O)C[C@H]5O[C@]543)[C@]21C (some centres not stated),inactive [at 17.4 µM]
9,CC1=C2C[C@H]3[C@@H](CC=C4C[C@@H](O)CC[C@@]43C)[C@@H]2CC[C@]12O[C@@H]1C[C@H](C)CN[C@H]1[C@H]2C,inactive
10,C=C(C)[C@H]1O[C@H]2CC[C@@]3(C)[C@@](O)(CC[C@H]4[C@@H]5OC(C)(C)[C@H]6C[C@@H]7C(=C)Cc8c(Cl)cc9[nH]c(c5c9c8[C@@]76O)[C@@]43C)[C@]23O[C@@H]3[C@H]1O,inactive [at 17.4 µM]

# Source: PubChem BioAssay (NCATS)
